Data reported in PubChem BioAssay (NCATS).
“And” between values parts separate entries of the source, which are not always exact repeats. Identical values can stand only once. Inconclusive results are not listed. The source made the active and inactive calls. Unless noted, calls follow the shape of the dose curve; as a rule, active = well fitted curve in the direction sought with a large enough effect; inconclusive = small, poorly fitted or top-dose-only effect, or another doubt; inactive = no such curve, though single readings can be large; an effect the other way counts as inactive or inconclusive.

How the values were obtained:
WaGa = assay: qHTS assay to identify novel small-molecules to repurpose for Merkel cell carcinoma treatment (AID 1296009); conditions: MCC and control cell lines, CellTiter-Glo viability, 72 h; series mostly up to 46 µM; also: % is scaled to controls: 0 for no effect and ±100 for the full control effect; nearly all actives have a fitted effect of over 60% in size
Method in brief: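 After compound transfer in DMSO, plates were kept 72 hr at 37 degree celsius. Luminescent ATP signal from CellTiter-Glo served as viability measure, normalized against DMSO and no-cell controls.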

C33A = assay: Primary qHTS to identify gynecologic anti-cancer compounds using libraries of approved drugs and bioactive compounds (AID 1345084); conditions: Gynecologic cancer cell panel viability, ATPlite luminescence, 48 h; series mostly up to 57.5 µM; also: nearly all actives have a fitted effect of over 55% in size; also: potency is read from the fitted curve at half-maximal effect
Method in brief: (§1)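 Cytotoxicity screen measuring ATP content by luciferase luminescence. Each compound is applied at five concentrations for 48 h at 37 C with 5% CO2.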

CAOV3 = assay: as above; conditions: Gynecologic cancer cell panel viability, ATPlite luminescence, 48 h; series mostly up to 57.5 µM
Method in brief: as §1

CASKI = assay: as above; conditions: Gynecologic cancer cell panel viability, ATPlite luminescence, 48 h; series mostly up to 57.5 µM
Method in brief: as §1

Es-2 = assay: as above; conditions: Gynecologic cancer cell panel viability, ATPlite luminescence, 48 h; series mostly up to 57.5 µM
Method in brief: as §1

HeLa = assay: as above; conditions: Gynecologic cancer cell panel viability, ATPlite luminescence, 48 h; series mostly up to 57.5 µM
Method in brief: as §1

Hek293T = assay: as above; conditions: Gynecologic cancer cell panel viability, ATPlite luminescence, 48 h, control line for the selectivity index; series mostly up to 57.5 µM
Method in brief: as §1

JEG-3 = assay: as above; conditions: Gynecologic cancer cell panel viability, ATPlite luminescence, 48 h; series mostly up to 57.5 µM
Method in brief: as §1

PA-1 = assay: as above; conditions: Gynecologic cancer cell panel viability, ATPlite luminescence, 48 h; series mostly up to 57.5 µM
Method in brief: as §1

SKOV3 = assay: as above; conditions: Gynecologic cancer cell panel viability, ATPlite luminescence, 48 h; series mostly up to 57.5 µM
Method in brief: as §1

Tov-21-G = assay: as above; conditions: Gynecologic cancer cell panel viability, ATPlite luminescence, 48 h; series mostly up to 57.5 µM
Method in brief: as §1

Tov112D = assay: as above; conditions: Gynecologic cancer cell panel viability, ATPlite luminescence, 48 h; series mostly up to 57.5 µM
Method in brief: as §1

[1] = Drug repurposing screens with cells derived from glioblastoma tumor samples (AID 1345199); conditions: GBM patient neurospheres viability, ATP luminescence, 48 h; also: nearly all actives have a fitted effect of over 40% in size; also: potency is read from the fitted curve at half-maximal effect; as to activity, negative = cell killing: % is scaled to controls: 0 for no effect and ±100 for the full control effect
Method in brief: (§2)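 Four patient lines of CD133+ GBM neurospheres were screened at several concentrations; hits were retested in those lines plus three slower-growing GBM lines, using 48-hour treatment and ATP-based viability.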

astro = assay: as above; conditions: viability, ATP luminescence, 48 h; series mostly up to 45.9 µM
Method in brief: as §2

[2] = target: Nuclear receptor subfamily 1 group I member 2 (Rattus norvegicus) (UniProt Q9R1A7); assay: qHTS assay for small molecule activators of the rat pregnane X receptor (rPXR) signaling pathway (AID 651751; call rule not given here; also: 0% is about no effect); conditions: rPXR reporter cells, luciferase (One-Glo), 24 h
OV90 = assay: Primary qHTS to identify gynecologic anti-cancer compounds using libraries of approved drugs and bioactive compounds (AID 1345084); conditions: Gynecologic cancer cell panel viability, ATPlite luminescence, 48 h; series mostly up to 57.5 µM; also: nearly all actives have a fitted effect of over 55% in size; also: potency is read from the fitted curve at half-maximal effect
Method in brief: as §1

[3] = qHTS assay to identify inhibitors of the type 1 interferon - major histocompatibility complex class I in skeletal muscle: Counter screen cell viability and HiBit confirmation (AID 1347412); conditions: iHSKM muscle cells + IFN-b, HiBiT or CellTiter-Glo, 24 h; Potency: HiBiT; Viability, at 45.9 µM (top of the series); also: % is scaled to controls: 0 for no effect and ±100 for the full control effect; nearly all actives have a fitted effect of over 60% in size
Method in brief: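 After 24 h with human IFN-beta (4 ng/ml) and compound titrations (top 46 uM final, 1:3, 12 points), HLA-B HiBit myoblasts were lysed for either Nano-Glo HiBiT luminescence or CellTiter Glo viability on paired plates.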

[4] = at 45.9 µM (top of the series), tumour line B
[5] = at 45.9 µM (top of the series), tumour line D
[6] = at 46.1 µM (top of the series), tumour line C
[7] = at 46 µM (top of the series), tumour line A
[8] = at 20 µM (top of the series), tumour line C
[9] = at 21.2 µM (top of the series), tumour line B

Chain of Nuclear receptor subfamily 1 group I member 2 (Rattus norvegicus) (Q9R1A7 whole entry, looked up): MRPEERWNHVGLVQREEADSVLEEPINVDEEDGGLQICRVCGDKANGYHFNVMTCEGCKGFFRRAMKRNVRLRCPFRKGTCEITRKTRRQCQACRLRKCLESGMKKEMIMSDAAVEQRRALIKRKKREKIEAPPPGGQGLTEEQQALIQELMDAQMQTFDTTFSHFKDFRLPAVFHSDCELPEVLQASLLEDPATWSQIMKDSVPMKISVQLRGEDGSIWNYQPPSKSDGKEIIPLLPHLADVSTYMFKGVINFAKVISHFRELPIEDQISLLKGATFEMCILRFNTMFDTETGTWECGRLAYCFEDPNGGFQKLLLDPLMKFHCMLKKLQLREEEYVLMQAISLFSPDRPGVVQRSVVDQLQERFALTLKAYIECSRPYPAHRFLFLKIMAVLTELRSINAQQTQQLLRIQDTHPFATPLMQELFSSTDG

NS(=O)(=O)c1cc2c(cc1Cl)NC=NS2(=O)=O
inactive: Potency (WaGa) | Potency (C33A) | Potency (CAOV3) | Potency (CASKI) | Potency (Es-2) | Potency (HeLa) | Potency (Hek293T) | Potency (JEG-3) | Potency (PA-1) | Potency (SKOV3) | Potency (Tov-21-G) | Potency (Tov112D) | activity, negative = cell killing [1, 4] -4.14% | activity, negative = cell killing [1, 5] -10.8% | activity, negative = cell killing [1, 6] 23.2% | Potency (astro) | max response [2] -2.2%

Cc1[nH]c(=O)c(C#N)cc1-c1ccc2nccn2c1
inactive: Potency (WaGa) | Potency (C33A) | Potency (CAOV3) | Potency (CASKI) | Potency (Es-2) | Potency (HeLa) | Potency (Hek293T) | Potency (JEG-3) | Potency (OV90) | Potency (PA-1) | Potency (SKOV3) | Potency (Tov-21-G) | Potency (Tov112D) | activity, negative = cell killing [1, 4] -4% | activity, negative = cell killing [1, 5] 0.316% | activity, negative = cell killing [1, 7] -27% | activity, negative = cell killing [1, 6] -6.47% | Potency (astro)

O=C(Nc1ccc(F)c(C(F)(F)F)c1)Nc1nnc(-c2ccncc2)s1
inactive: Potency (WaGa) | Potency (C33A) | Potency (CAOV3) | Potency (CASKI) | Potency (Es-2) | Potency (HeLa) | Potency (Hek293T) | Potency (JEG-3) | Potency (OV90) | Potency (PA-1) | Potency (SKOV3) | Potency (Tov-21-G) | Potency (Tov112D)

O=C(C1CC1)N1CC[C@@H](Cn2c(-c3ccc(-c4ccc5occc5c4)cc3)nc3cnccc32)C1
inactive: Potency (WaGa)

Cc1ccc(N(CC2=NCCN2)c2cccc(O)c2)cc1
inactive: Potency (WaGa) | Potency (C33A) | Potency (CAOV3) | Potency (CASKI) | Potency (Es-2) | Potency (HeLa) | Potency (Hek293T) | Potency (JEG-3) | Potency (OV90) | Potency (PA-1) | Potency (SKOV3) | Potency (Tov-21-G) | activity, negative = cell killing [1, 4] -13.6% | activity, negative = cell killing [1, 6] -7.27% | Potency (astro)
active: Potency ([1]; tumour line A) 14.1 µM

Cn1cnc2c(F)c(Nc3ccc(Br)cc3Cl)c(C(=O)NOCCO)cc21
active: Potency (OV90) 1.58 µM
inactive: Potency (WaGa) | Potency (C33A) | Potency (CAOV3) | Potency (CASKI) | Potency (HeLa) | Potency (Hek293T) | Potency (JEG-3) | Potency (PA-1) | Potency (SKOV3) | Potency (Tov112D)

CCN(CC)CCCC(C)Nc1nc(C)cc(Nc2ccc3nc(C)cc(N)c3c2)n1 (stereo not drawn)
inactive: Potency (WaGa)

O=C1CCc2cc(OCCCCc3nnnn3C3CCCCC3)ccc2N1
inactive: Potency (WaGa) | Potency (C33A) | Potency (CAOV3) | Potency (CASKI) | Potency (Es-2) | Potency (HeLa) | Potency (Hek293T) | Potency (JEG-3) | Potency (PA-1) | Potency (SKOV3) | Potency (Tov-21-G) | Potency (Tov112D) | activity, negative = cell killing [1, 4] -16.9% | activity, negative = cell killing [1, 5] -10.7% | activity, negative = cell killing [1, 6] -10.2% | Potency (astro)

CNC(=O)c1ccc(N2C(=S)N(c3ccc(C#N)c(C(F)(F)F)c3)C(=O)C2(C)C)cc1F
inactive: Potency (WaGa)

c1ccc([C@H]2CN3CCSC3=N2)cc1
active: Potency ([1]; tumour line A) 15.8 µM
inactive: Potency (WaGa) | Potency (C33A) | Potency (CAOV3) | Potency (CASKI) | Potency (Es-2) | Potency (HeLa) | Potency (Hek293T) | Potency (JEG-3) | Potency (OV90) | Potency (PA-1) | Potency (SKOV3) | Potency (Tov-21-G) | Potency (Tov112D) | activity, negative = cell killing [1, 4] -5.9% | activity, negative = cell killing [1, 5] -15.5% | activity, negative = cell killing [1, 6] -7.79% | Potency (astro)

O=c1n(CCCN2CCN(c3cccc(Cl)c3)CC2)nc2ccccn12
inactive: Potency (WaGa) | Potency (C33A) | Potency (CAOV3) | Potency (CASKI) | Potency (Es-2) | Potency (HeLa) | Potency (Hek293T) | Potency (JEG-3) | Potency (OV90) | Potency (PA-1) | Potency (SKOV3) | Potency (Tov-21-G) | Potency (Tov112D) | activity, negative = cell killing [1, 8] -4.25% | activity, negative = cell killing [1, 9] -8.69% | activity, negative = cell killing ([1]; at 21.2 µM (top of the series), tumour line D) 3.95% | Potency (astro)

COc1c(Cl)cc2c([nH]c3cnccc32)c1NC(=O)c1cccnc1C
inactive: Potency (WaGa) | Potency (C33A) | Potency (CAOV3) | Potency (CASKI) | Potency (Es-2) | Potency (HeLa) | Potency (Hek293T) | Potency (JEG-3) | Potency (OV90) | Potency (PA-1) | Potency (Tov-21-G) | Potency (Tov112D) | Potency [3]

O=S(=O)(N=Cc1c(O)ccc2ccccc12)c1cccs1
inactive: Potency (WaGa)

CN(C(=O)c1ccc(F)cc1C(F)(F)F)C1CCN(c2nnc(-c3ccnn3C)c3ccccc23)CC1
inactive: Potency (WaGa) | Potency (C33A) | Potency (CAOV3) | Potency (CASKI) | Potency (Es-2) | Potency (HeLa) | Potency (Hek293T) | Potency (JEG-3) | Potency (OV90) | Potency (PA-1) | Potency (SKOV3) | Potency (Tov-21-G) | Potency (Tov112D)

CCCc1nc2c(C)cc(-c3nc4ccccc4n3C)cc2n1Cc1ccc(-c2ccccc2C(=O)O)cc1
inactive: Potency (WaGa) | Potency (C33A) | Potency (CAOV3) | Potency (CASKI) | Potency (Es-2) | Potency (HeLa) | Potency (Hek293T) | Potency (JEG-3) | Potency (OV90) | Potency (PA-1) | Potency (SKOV3) | Potency (Tov-21-G) | Potency (Tov112D) | activity, negative = cell killing [1, 4] -13.6% | activity, negative = cell killing [1, 5] -10.2% | activity, negative = cell killing [1, 7] -16.9% | activity, negative = cell killing [1, 6] -10.7% | Potency (astro)

NNCCc1ccccc1
inactive: Potency (WaGa) | Potency (C33A) | Potency (CAOV3) | Potency (CASKI) | Potency (Es-2) | Potency (HeLa) | Potency (Hek293T) | Potency (JEG-3) | Potency (OV90) | Potency (PA-1) | Potency (SKOV3) | Potency (Tov-21-G) | Potency (Tov112D) | activity, negative = cell killing [1, 8] -0.565% | activity, negative = cell killing [1, 9] -10.9% | Potency (astro)

Cc1cnc(NC(=O)C2=C(O)c3ccccc3S(=O)(=O)N2C)s1
inactive: Potency (WaGa) | Potency (C33A) | Potency (CAOV3) | Potency (CASKI) | Potency (Es-2) | Potency (HeLa) | Potency (Hek293T) | Potency (JEG-3) | Potency (OV90) | Potency (PA-1) | Potency (SKOV3) | Potency (Tov-21-G) | Potency (Tov112D) | activity, negative = cell killing [1, 4] -11.1% and -5.23% | activity, negative = cell killing [1, 5] 7.55% and -2.79% | activity, negative = cell killing [1, 7] -27.8% | activity, negative = cell killing [1, 6] 4.05% and -0.835% | Potency (astro)
